Laboratory results taken from PubChem BioAssay (NCI).
Compounds without any hit were thinned out: in the full panel of roughly 79,000, 15% have a hit. Rule as the data show it: active = growth inhibition above about 70%; inactive = the rest.

Columns and labels:
[1] = NCI Yeast Anticancer Drug Screen. Data for the rad50 strain (AID 155);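 also: 0% = growth of vehicle-only cultures of the same strain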; conditions: S. cerevisiae rad50 strain growth inhibition, stronger effect = higher value; at 50.0 µM unless noted
Method in brief: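 DNA repair mutant yeast, compound exposure, growth read-out; inhibition is taken relative to vehicle.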

[2] = NCI Yeast Anticancer Drug Screen. Data for the mec2-1 strain (AID 157); conditions: S. cerevisiae mec2-1 strain, stronger effect = higher value; at 50.0 µM unless noted
Method in brief: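 Strain: mec2-1 (DNA repair/cell cycle alteration). Compound exposure, then growth measured; inhibition expressed relative to vehicle.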

[3] = NCI Yeast Anticancer Drug Screen. Data for the sgs1 mgt1 strain (AID 161);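 also: 0% = growth of cultures given vehicle only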; conditions: S. cerevisiae sgs1 mgt1 strain, stronger effect = higher value; at 50.0 µM unless noted
Method in brief: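 Genetically altered yeast, compound exposure, growth inhibition relative to vehicle.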

[4] = NCI Yeast Anticancer Drug Screen. Data for the cln2 rad14 strain (AID 165);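 also: 0% = growth equal to vehicle treated cultures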; conditions: S. cerevisiae cln2 rad14 strain, stronger effect = higher value; at 50.0 µM unless noted
Method in brief: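 Compounds are applied to the cln2 rad14 yeast strain, and growth is then compared with that of vehicle-treated cultures to give inhibition.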

[5] = NCI Yeast Anticancer Drug Screen. Data for the bub3 strain (AID 167); conditions: S. cerevisiae bub3 mutant strain, stronger effect = higher value; at 50.0 µM unless noted
Method in brief: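 In this screen, a yeast mutant lacking normal mitotic checkpoint function is challenged with compound. Relative growth versus vehicle gives the inhibition value.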

[6] = NCI Yeast Anticancer Drug Screen. Data for the mlh1 rad18 strain (AID 175); conditions: S. cerevisiae mlh1 rad18 strain growth inhibition, stronger effect = higher value; at 50.0 µM unless noted
Method in brief: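 Read-out is yeast growth inhibition, calculated against vehicle-only controls. The compound was applied to a strain engineered with DNA damage repair alterations.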

Measured: growth inhibition

CN(CCOC(=O)Nc1ccccc1)N=O
inactive: [1] 9.35% | [2] -9.35% | [3] 0.75% | [4] -15.4% | [5] 7.7% | [6] -3%

CCOC(=O)C(C)(c1[nH]c2ccccc2c1C)c1[nH]c2ccccc2c1C
inactive: [1] -0.55% | [2] -6.2% | [3] -14.2% | [4] -1.4% | [5] -14.6% | [6] -5.7%

CCCCCc1cc[n+](CC(=O)c2ccc(F)cc2)cc1
inactive: [1] -6.55% | [2] 13.6% | [3] 23.1% | [4] -35.6% | [5] 45.6% | [6] 13.5%

CCCCCCCCCCCCCCCCC(C#N)C(=O)O (stereo not drawn)
inactive: [1] -14.4% | [2] 0.95% | [3] -18.2% | [4] -1% | [5] -22.8% | [6] -18.9%

COc1ccc(OC)c(NC(=O)CCCC(=O)C(C#N)c2ccc(CC#N)cc2)c1 (stereo not drawn)
inactive: [1] -15.8% | [2] -17.6% | [3] -34.5% | [4] -40.8% | [5] 3.1% | [6] -25.6%

COC(=O)C1(C(C)C(=O)c2ccccc2)NC(=S)NC(=O)C1C#N (stereo not drawn)
inactive: [1] -6.1% | [2] -16.7% | [3] -35.2% | [4] -11.8% | [5] -14.4% | [6] -25.8%

CCCCN(CCCC)CCCC(O)c1c2ccccc2nc2ccccc12 (stereo not drawn)
inactive: [1] -3.55% | [2] -5.95% | [3] 7.6% | [4] -13.9% | [5] 1.4% | [6] 12.6%

CC(=O)NCCc1ccccc1
inactive: [1] -18.2% | [2] 20.9% | [3] 3.2% | [4] -19.3% | [5] 10% | [6] -0.1%

Nc1nnc2nc(C3(c4nc5nnc(N)n5[nH]c4=O)CCCC3=O)c(=O)[nH]n12
inactive: [1] 13.4% | [2] -10.8% | [3] -8.7% | [4] 3.45% | [5] 4.6% | [6] 16.2%

COc1ccc(N=N/C(=N/NC(=O)c2cc(Cl)ccc2C(=O)c2ccccc2)c2ccc(N(CCC#N)CCC#N)cc2C)cc1
inactive: [1] 3.2% | [2] 12.6% | [3] -32.9% | [4] 12.5% | [5] -11.9% | [6] 12.8%

C#CCC(C(=O)OC)N(CC)CC (stereo not drawn)
inactive: [1] 25.6% | [2] -21.9% | [3] 41.4% | [4] 0.55% | [5] 46.1% | [6] 33.7%

S=C(Nc1ccc2c(c1)oc1ccccc12)c1cccs1
inactive: [1] 35.1% | [2] 16.6% | [3] -36.2% | [4] -7.25% | [5] -9.6% | [6] -4.6%

COC(=O)NC(=O)c1cn(CCCOC(=O)CCCCCCCCC(=O)OCCCn2cc(C(=O)NC(=O)OC)c(=O)[nH]c2=O)c(=O)[nH]c1=O
inactive: [1] -13.5% | [2] -3.8% | [3] -7.45% | [4] 9.9% | [5] 13.3% | [6] -12.4%

CCCCCCCCCOCC(=O)O
inactive: [1] 34.4% | [2] 5.55% | [3] 7.5% | [4] 3.15% | [5] 2.3% | [6] 6.4%

CCOC(=O)C(c1ccc2c(c1)OCO2)C1(NC(=O)c2ccccc2)C(=O)C(C(=O)OC)C(=O)C1C(=O)OC (stereo not drawn)
inactive: [1] 16.5% | [2] 6.15% | [3] -6.7% | [4] 10% | [5] 1.4% | [6] 10.9%

COc1ccc(O)cc1C=O
inactive: [1] -6.4% | [2] -7.05% | [3] -10.6% | [4] 4% | [5] -7.35% | [6] -4.75%

CC1(C)OCC(C2OC3OC(C)(C)OC3C2N)O1 (stereo not drawn)
inactive: [1] 10.8% | [2] 10.7% | [3] 11.1% | [4] -2.95% | [5] 21.8% | [6] 5.4%

O=[N+]([O-])c1cc(Cl)ccc1S(=O)(=O)N1CCCc2cc(Cl)ccc21
inactive: [1] 66.2% | [2] 51.8% | [3] 64.8% | [4] 62.1% | [5] 63.6% | [6] 62%

Cn1c(=O)c2nc(SCC(=O)O)n(C)c2n(C)c1=O
inactive: [1] 3.6% | [2] 6.2% | [3] 7.4% | [4] -10.1% | [5] 5.35% | [6] 3.2%

C=CSS/C(=C/N(C=O)Cc1cnc(C)nc1N)CCO
inactive: [1] -10.6% | [2] -33.5% | [3] -18.9% | [4] 1.85% | [5] -17.1% | [6] -10%

Cc1ccc(Nc2nc(N)nc3c2ncn3C2OC(CO)C(O)C2O)cc1 (stereo not drawn)
inactive: [1] 25.8% | [2] 2.6% | [3] 7.85% | [4] -3.75% | [5] 18.6% | [6] 7.35%

CCN(CC)/N=C/c1cc([N+](=O)[O-])ccc1O
inactive: [1] 24.9% | [2] 5.4% | [3] -6.85% | [4] -50.9% | [5] 2.9% | [6] 15.7%

Cc1cc(Cl)cc2c1OC(C)OC2=O (stereo not drawn)
inactive: [1] -7.85% | [2] 0.2% | [3] -17.6% | [4] -5.6% | [5] 11.6% | [6] 28.6%
